In the library only some 5.6% were active in any assay of this set; here they are far more common.
PfG6PD inh: PfG6PD (Plasmodium falciparum) enzyme inhibition | AID 504690 | inhibition, % at 20 µM | 350,000 compounds, 0.78% hits | PfGluPho enzyme, NADPH resazurin-diaphorase fluorescence;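 active = inhibition reaching at least a set limit at 20 µM in the primary screen, cut at about 59% in these data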
ALR H2O2 inh: inhibitors of human sulfhydryl oxidase ALR; inhibition, % (no concentration beside the values); purified ALR, DTT oxidation, H2O2 HRP-luminol luminescence; 290,000 compounds, 3.8% hits;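 active = mean replicate inhibition above about 79%, with every replicate also reaching it, limit read from the data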
Target sequence (P55789 whole entry, looked up): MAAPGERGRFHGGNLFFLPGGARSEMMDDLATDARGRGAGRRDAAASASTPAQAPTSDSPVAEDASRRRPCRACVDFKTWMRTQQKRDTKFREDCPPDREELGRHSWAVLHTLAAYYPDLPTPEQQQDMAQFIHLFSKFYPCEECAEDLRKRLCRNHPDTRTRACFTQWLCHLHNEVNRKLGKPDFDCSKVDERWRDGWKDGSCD
Cardio protect: modulators protecting cardiomyocytes from myocardial damage; AID 588492; H9c2 cardiomyocytes, H2O2 injury protection, ATPLite, 2 h; protection from H2O2 cell death, % at 20 µM; 360,000 compounds, 0.63% hits;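 active = compounds giving at least 50% protection of heart cells from peroxide-induced death in the single-dose screen, raw or plate-pattern-corrected value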
PHOSPHO1 block: PHOSPHO1 (human) inhibition; recombinant PHOSPHO1, absorbance phosphatase assay; Q8TCT1; inhibition, % at 13.3 µM; AID 1565; 290,000 compounds, 1.1% hits; in the data active = inhibition above about 60%
Target sequence (Q8TCT1 whole entry, looked up): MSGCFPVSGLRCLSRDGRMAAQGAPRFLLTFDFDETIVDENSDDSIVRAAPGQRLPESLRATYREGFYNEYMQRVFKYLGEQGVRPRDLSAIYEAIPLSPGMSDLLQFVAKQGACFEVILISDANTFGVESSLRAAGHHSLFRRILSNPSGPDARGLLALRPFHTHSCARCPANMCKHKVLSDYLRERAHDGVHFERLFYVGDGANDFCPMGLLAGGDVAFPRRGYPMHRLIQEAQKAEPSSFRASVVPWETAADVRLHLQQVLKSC
PfM18AAP inh: PfM18AAP enzyme inhibition. inhibition, % at 7.35 µM. 290,000 compounds, 1.2% hits. recombinant PfM18AAP, H-Glu-NHMec fluorogenic cleavage;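 active = inhibition above the campaign mean inhibition over all tested compounds plus 3 SD, cut at about 28% in these data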
PfGluPho conf: confirmation of Plasmodium falciparum G6PD inhibitors; 2,400 compounds, 34% hits; recombinant PfGluPho, NADPH-diaphorase-resazurin fluorescence; AID 504753; shares compounds with PfG6PD inh; inhibition, % at 20 µM;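 active = inhibition of at least 50% at 20 µM in any single replicate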
Diaphorase 10uM: counter-screen for P. falciparum G6PD inhibitors: diaphorase inhibitors, oxidizers. diaphorase-coupled resazurin reduction, fluorescence, NADPH 10 uM. inhibition, % at 20 µM. AID 504862. shares compounds with PfG6PD inh. 820 compounds, 39% hits;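 active = average inhibition reaching 50% or more with the compound at 20 µM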;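 note: resorufin red fluorescence formed as diaphorase reduces resazurin using NADPH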
Diaphorase 30uM: inhibits diaphorase or oxidizes, flagging false PfG6PD hits; shares compounds with PfG6PD inh; Diaphorase/resazurin coupled assay, resorufin fluorescence, 30 uM NADPH; inhibition, % at 20 µM; 820 compounds, 29% hits;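 active = inhibition averaging 50% or more, tested at 20 µM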
Numbers stand for hits; ! = not confirmed by another sample.

For Cc1ccc(NC(=O)CN(C)C(=O)c2cccnc2Nc2cccc(C(F)(F)F)c2)cc1 the results were PfG6PD inh inactive, ALR H2O2 inh inactive, Cardio protect inactive, PHOSPHO1 block inactive and PfM18AAP inh inactive.
COc1cc2c(cc1OC)CN(C(=O)c1ccc(Cl)c(S(=O)(=O)N3CCCC3)c1)CC2 was read as PfG6PD inh inactive, ALR H2O2 inh inactive and Cardio protect inactive.
For CN1CCSc2ccc(C(=O)Nc3cccc(F)c3)cc21 the results were PfG6PD inh 64, ALR H2O2 inh inactive, Cardio protect inactive, PHOSPHO1 block inactive, PfM18AAP inh inactive and PfGluPho conf inactive.
For O=c1c2ccccc2sn1-c1ccccc1F the results were PfG6PD inh 122, Cardio protect inactive, PfGluPho conf 109, Diaphorase 10uM inactive and Diaphorase 30uM inactive.
`Cn1cc(CN2CCCC(C(=O)Nc3ccc(-c4cccc(F)c4)cc3)C2)cn1` (stereo not given) gave PfG6PD inh inactive, ALR H2O2 inh inactive, Cardio protect inactive, PHOSPHO1 block inactive and PfM18AAP inh inactive.
COC(=O)CCC(=O)OC1(C)C(=O)C=C2C=C(C3CC3)N(CCc3ccccn3)C=C2C1=O (stereo not given) was read as PfG6PD inh 62.5, Cardio protect inactive, PHOSPHO1 block inactive and PfGluPho conf inactive.
For Cc1noc(C(=O)Nc2sc3c(c2C#N)CCC3)c1Cl the results were PfG6PD inh 83.1, ALR H2O2 inh inactive, Cardio protect inactive, PHOSPHO1 block inactive, PfM18AAP inh inactive, PfGluPho conf 52.2, Diaphorase 10uM inactive and Diaphorase 30uM inactive.
`CC1=NS(=O)(=O)NC(C)(C)C1` gave PfG6PD inh inactive and Cardio protect inactive.
`CCCCC(=O)Nc1sc2c(c1-c1nc3ccccc3s1)CCN(C(C)=O)C2` gave PHOSPHO1 block inactive and PfM18AAP inh inactive.
For COc1ccc(CC(=S)N2CCOCC2)cc1 the results were PfG6PD inh 66.0, ALR H2O2 inh inactive, Cardio protect inactive, PHOSPHO1 block 72.8, PfM18AAP inh inactive and PfGluPho conf inactive.
`COc1cc(C2C(C#N)=C(N)N(N(C)C)C3=C2C(=O)CCC3)ccc1O` (stereo not given) gave PfG6PD inh inactive, ALR H2O2 inh inactive, Cardio protect inactive, PHOSPHO1 block inactive and PfM18AAP inh inactive.
Screening C(=N\NC1=Nc2cccc3cccc1c23)/c1cccnc1 returned PfG6PD inh 82, ALR H2O2 inh inactive, Cardio protect inactive, PHOSPHO1 block inactive, PfM18AAP inh inactive and PfGluPho conf inactive.
Cn1c2ccccc2c(=O)c2cc(C#Cc3cccc(N)c3)ccc21 was read as PfG6PD inh 62.4, ALR H2O2 inh inactive, Cardio protect inactive and PfGluPho conf inactive.
For O=C(C1CCCCC1)N1C[C@@H](O)[C@H](n2cc(C3CC3)nn2)C[C@@H]1c1ccccc1 the results were PfG6PD inh inactive and Cardio protect inactive.
Screening COC(=O)c1cc(NS(=O)(=O)c2cccc(Cl)c2)ccc1N1CCOCC1 returned PfG6PD inh inactive, ALR H2O2 inh inactive, Cardio protect inactive, PHOSPHO1 block inactive and PfM18AAP inh inactive.
Screening CCOC(=O)C1CCN(C(=O)c2ccccc2)C(CC)C1=O (stereo not given) returned PfG6PD inh inactive and Cardio protect inactive.
`COc1ccc(C(=O)Oc2cc(N)n(S(=O)(=O)c3ccccc3)n2)cc1` gave PfG6PD inh inactive, ALR H2O2 inh inactive, Cardio protect inactive, PHOSPHO1 block inactive and PfM18AAP inh inactive.
`S=C(NNC(=S)Nc1ccc(Cl)cc1)NNc1ccccc1` gave PfG6PD inh 72.9, Cardio protect inactive and PfGluPho conf inactive.
For CCN1CCN(Cc2ccc(NC(=O)c3ccc(C)c(/C=C/c4cnc(Nc5cc(N6CCNCC6)nc(C)n5)cn4)c3)cc2C(F)(F)F)CC1 the results were PfG6PD inh 66.4!, ALR H2O2 inh inactive, Cardio protect inactive, PHOSPHO1 block inactive, PfM18AAP inh inactive and PfGluPho conf inactive.
Cc1cccc(-c2n[nH]c(=S)n2C)c1 was read as PfG6PD inh inactive, ALR H2O2 inh inactive, Cardio protect inactive, PHOSPHO1 block inactive and PfM18AAP inh inactive.
`O=C1C(=O)N(c2nccs2)C(c2ccccc2)/C1=C(\O)c1ccc2c(c1)OCCO2` (stereo not given) gave ALR H2O2 inh inactive, Cardio protect inactive, PHOSPHO1 block inactive and PfM18AAP inh inactive.
`C=CCN1CCC(=O)C(C(=O)OCC)=C1C(=O)OCC` gave PfG6PD inh inactive and Cardio protect inactive.
For CCOC(=O)C1(Cc2cccc(OC)c2)CCCN(Cc2cc(OC)c(O)c(OC)c2)C1 (stereo not given) the results were PfG6PD inh inactive, ALR H2O2 inh inactive, Cardio protect inactive, PHOSPHO1 block inactive and PfM18AAP inh inactive.
`Cc1cc(C)nc(NC(N)=NCCc2ccccc2)n1` gave PfG6PD inh 79, Cardio protect inactive, PfGluPho conf 51, Diaphorase 10uM inactive and Diaphorase 30uM inactive.
`C(=N\NC1=Nc2cccc3cccc1c23)/c1ccccc1` gave PfG6PD inh 66, ALR H2O2 inh inactive, Cardio protect inactive, PHOSPHO1 block inactive, PfM18AAP inh inactive and PfGluPho conf inactive.
Screening Nc1ccc(CNC(=O)OCC2c3ccccc3-c3ccccc32)cc1 returned PfG6PD inh 116.7, ALR H2O2 inh inactive, Cardio protect inactive, PfGluPho conf 73.7, Diaphorase 10uM 65.0 and Diaphorase 30uM 56.2.
`CCOC(=O)c1c(CSc2ccccc2)n(C)c2cc(Br)c(OC)c(O)c12` gave PfG6PD inh inactive, Cardio protect inactive and PfM18AAP inh inactive.
`CCN(CC)c1ccc2c(C)c(Cl)c(=O)oc2c1` gave PfG6PD inh inactive, ALR H2O2 inh inactive, Cardio protect inactive, PHOSPHO1 block inactive and PfM18AAP inh inactive.
Screening Cc1nc(SCC(=O)c2ccc(F)cc2)n[nH]1 returned PfG6PD inh 62.8, ALR H2O2 inh inactive, Cardio protect inactive, PHOSPHO1 block 94.8, PfM18AAP inh inactive and PfGluPho conf inactive.
Cc1cc(Br)cn2c(Cc3ccccc3)c(-c3ccco3)nc12 was read as Cardio protect inactive.
For CN(C(=O)CSc1nnnn1C)C1(C#N)CCCCC1 the results were PfG6PD inh inactive and Cardio protect inactive.
`COc1ccccc1-c1oc2ccccc2c1-c1ccc2cc[nH]c2c1` gave PfG6PD inh 63, ALR H2O2 inh inactive, Cardio protect inactive and PfGluPho conf inactive.
